For test [1], the target named is Thyrotropin-releasing hormone receptor (Homo sapiens) (UniProt P34981). The test can be described thus: qHTS for Small Molecule Agonists and Allosteric Enhancers of Human TRH Receptor: Validation Screen for Agonists (AID 493127;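 active = calcium activation more than 3 SD above the typical response in the agonist read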;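 also: intracellular calcium rise by fluo-8 fluorescence before TRH EC20 addition; 0% is about no effect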). The settings on record: TRH receptor agonist cell assay; at 2 µM; stronger effect = higher value. Put shortly: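 Compound-evoked intracellular calcium release in fluo-8-loaded TRHR cells, read kinetically on FDSS (Ex 480/Em 530, 1 s/cycle) after 23 nL pintool transfer. Agonist phase preceded 10 nM TRH EC20 addition.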

Test [2] in a line: Nrf2 qHTS screen for inhibitors: Validation (AID 493153; active = well fitted inhibition curve with a large enough effect in the main read-out, with a control signal flat, not every such curve was filed as active). The settings on record: A549 ARE-Fluc reporter, 18-24 h; Potency: luciferase luminescence; viability change: measured here: cytotoxicity max response; luciferase luminescence, at 46.1 µM (top of the series). Put shortly:
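Concentration-response on A549 ARE_Fluc reporter cells exposed 18-24 h at 37 C, 5% CO2. Cytotoxicity read first by CellTiter-Fluor fluorescence (Ex 405/Em 525), then Nrf2 inhibition by BugLite luminescence after 15 min.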
(qHTS replaces the single test concentration by a dilution series.)

Test [3] can be described thus: qHTS for Inhibitors of Cell Surface uPA Generation: Validation Assay (AID 493164).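 Also: RAW 264.7 macrophage cells exposed to compound for 18 h; 0% is about no effect.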 The settings on record: mouse cells, plasminogen activation; series mostly up to 38.3 µM. Put shortly:
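ATP-Lite luminescence read-out: ATP remains high when uPA activity-dependent LF translocation into the cytoplasm is blocked. RAW 264.7 cells, 18 h compound exposure at 37 C; 7-point titration, 2.45 nM to 38.3 uM final.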

Test [4] has as its target Galactokinase (Homo sapiens) (UniProt P51570). The test can be described thus: qHTS Validation Assay for Inhibitors of Human Galactokinase (GALK) (AID 493189). Also: 0% is about no effect. The settings on record: purified human GALK enzyme activity, qHTS 7-point titration; series mostly up to 57.5 µM. Put shortly: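 GALK (5 nM) with 35 uM ATP and 100 uM galactose in HEPES pH8.0, MgCl2, NaCl, DTT, BSA; 1 h at room temperature. Residual ATP read by Kinase-Glo Plus luminescence after 10 min.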

The target in test [5] is Phosphoglycerate kinase, glycosomal (Trypanosoma brucei brucei) (UniProt P07378). The experiment in a line: qHTS Validation Assay to Find Inhibitors of Phosphoglycerate Kinase (AID 504547).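 Also: control wells lack PGK and mark full inhibition.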 The settings on record: enzymatic PGK inhibition, coupled luminescence read-out; series mostly up to 57.5 µM. Put shortly: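 Compounds are pinned into the substrate/PGK mixture, and GAPDH (100nM final) is added to start the reaction by producing 1,3-BPG. After 60 minutes at room temperature, Kinase-Glo Plus is added and luminescence is measured 10 minutes later.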

In test [6] the target is phosphoglycerate mutase (Leishmania major) (UniProt Q4Q090). The experiment in a line: qHTS Validation Assay to Find Inhibitors of Phosphoglycerate Mutase (AID 504548). Also: % is scaled to controls: 0 for no effect and ±100 for the full control effect. To be noted: biochemical enzyme activity; series mostly up to 57.5 µM. Put shortly: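 Lm PGAM at 1.25 nM final with substrate in 100 mM TEA pH 7.6, 5 mM MgCl2, 0.01% Tween-20; 45 min at room temperature. Kinase-GloPlus added, 10 min, end-point luminescence read.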

Test [7] concerns the target Ubiquitin carboxyl-terminal hydrolase 1 (Homo sapiens) (UniProt O94782). The experiment in a line: Inhibitors of USP1/UAF1: Pilot qHTS (AID 504865). Also: nearly all actives have a fitted effect of over 35% in size. Also: potency is read from the fitted curve at half-maximal effect. To be noted: purified USP1/UAF1, Ub-rhodamine cleavage fluorescence; series mostly up to 114 µM. Put shortly: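 USP1/UAF1 complex (1nM) preincubated with compound 15 min at room temperature, then Ub-Rho substrate (150nM final) added. Fluorescence read kinetically at 480/540 nm, 6 reads every 60 seconds. Buffer: 50mM HEPES pH 7.8, 0.5mM EDTA, 0.1 mg/ml BSA, 1mM TCEP, 0.01% Tween-20.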

Test [8] can be described thus: Validation screen for small molecules that induce DNA re-replication in SW480 colon adenocarcinoma cells (AID 504364). Also: 0% is about no effect. The settings on record: DNA re-replication phenotype (high-content imaging); series mostly up to 46.1 µM. Put shortly: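 Image-based DNA content read-out: Hoechst stain 40 min, total nuclear fluorescence intensity (ex 405 nm, em 500-530 nm) after 48 h compound exposure of 250 SW480 cells/well at 37 C, 5% CO2, versus DMSO vehicle.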

The target of test [9] is Peptidyl-prolyl cis-trans isomerase NIMA-interacting 1 (Homo sapiens) (UniProt Q13526). The experiment in a line: qHTS Validation Assay to Find Inhibitors of Pin1 (AID 504536; active = well fitted inhibition curve with a large enough effect in the polarisation, with a control signal flat, not every such curve was filed as active; the % refers to the polarisation;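 also: 0% = full Pin1 enzyme wells and -100% = no-enzyme wells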). The settings on record: Pin1 fluorescence polarization peptide binding assay; series mostly up to 57.5 µM. Put shortly:
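Fluorescence polarization competition: compounds (titration) displace HiFluor-488-labeled Pin1-1b peptide from Pin1 (0.3 uM final) in pH 7.5 HEPES buffer with DTT, 10 min at room temperature; %Activity normalized to no-enzyme wells, curves fitted.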

Test [10] in a line: qHTS for Inhibitors of ATXN expression: Validation (AID 588378). Also: % is scaled to controls: 0 for no effect and ±100 for the full control effect; nearly all actives have a fitted effect of over 75% in size. To be noted: cell-based ATXN2 expression reporter assay, luminescence; series mostly up to 57.1 µM. Put shortly:
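Luminescence from an ATXN2-FFLuc reporter in HEK293 cells served as read-out after 24 h compound treatment at 37 degrees C; CellTiter-Fluor fluorescence was recorded first to assess viability.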

The nature of test [11]: qHTS for Inhibitors of ATXN expression: Validation of Cytotoxic Assay (AID 588349). Also: % is scaled to controls: 0 for no effect and ±100 for the full control effect. The settings on record: cytotoxicity counter-screen for ATXN expression inhibitors, cell viability; series mostly up to 57.1 µM. Put shortly:
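Cytotoxicity counter-screen: ATP-based luminescent viability (CellTiter Glo) after 72 hr exposure of HEK293 cells to a compound titration at 37 degrees C.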

Each structure is given as a SMILES string. Where “and” joins values, the source holds several entries; their conditions need not be identical. Equal values may be shown once. Records with an inconclusive call do not appear. Calls of active or inactive are those of the source. Unless noted, calls follow the shape of the dose curve; as a rule, active = well fitted curve in the direction sought with a large enough effect; inconclusive = small, poorly fitted or top-dose-only effect, or another doubt; inactive = no such curve, though single readings can be large; an effect the other way counts as inactive or inconclusive.

The values below come from PubChem BioAssay (NCATS).

Galactokinase (Homo sapiens), sequence (P51570 whole entry, looked up): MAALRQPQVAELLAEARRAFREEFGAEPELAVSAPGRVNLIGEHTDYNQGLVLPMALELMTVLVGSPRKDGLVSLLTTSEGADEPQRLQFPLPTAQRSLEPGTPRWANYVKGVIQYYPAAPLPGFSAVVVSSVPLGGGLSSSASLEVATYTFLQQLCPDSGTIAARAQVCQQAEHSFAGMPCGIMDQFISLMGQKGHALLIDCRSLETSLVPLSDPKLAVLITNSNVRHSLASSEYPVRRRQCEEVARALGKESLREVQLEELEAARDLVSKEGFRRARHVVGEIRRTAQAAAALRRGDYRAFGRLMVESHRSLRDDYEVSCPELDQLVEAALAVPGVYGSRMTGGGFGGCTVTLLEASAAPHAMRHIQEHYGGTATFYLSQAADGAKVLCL
Peptidyl-prolyl cis-trans isomerase NIMA-interacting 1 (Homo sapiens), sequence (Q13526 whole entry, looked up): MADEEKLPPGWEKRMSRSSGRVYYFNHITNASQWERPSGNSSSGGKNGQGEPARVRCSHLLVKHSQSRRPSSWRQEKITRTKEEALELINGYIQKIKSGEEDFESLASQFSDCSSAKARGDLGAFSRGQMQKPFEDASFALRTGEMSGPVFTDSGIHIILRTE
Phosphoglycerate kinase, glycosomal (Trypanosoma brucei brucei), sequence (P07378 whole entry, looked up): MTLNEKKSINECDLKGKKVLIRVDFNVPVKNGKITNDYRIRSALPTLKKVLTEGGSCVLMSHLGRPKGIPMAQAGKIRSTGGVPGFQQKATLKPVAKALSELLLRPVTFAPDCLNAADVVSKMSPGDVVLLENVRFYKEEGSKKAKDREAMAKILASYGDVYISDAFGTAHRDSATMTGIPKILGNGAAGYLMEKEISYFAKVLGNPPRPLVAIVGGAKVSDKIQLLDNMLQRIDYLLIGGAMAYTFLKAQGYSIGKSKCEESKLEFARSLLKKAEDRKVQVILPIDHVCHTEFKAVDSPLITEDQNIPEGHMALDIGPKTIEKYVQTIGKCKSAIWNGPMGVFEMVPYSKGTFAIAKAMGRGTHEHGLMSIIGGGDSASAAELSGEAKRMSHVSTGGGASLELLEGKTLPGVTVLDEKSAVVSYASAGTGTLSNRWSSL
phosphoglycerate mutase (Leishmania major), sequence (Q4Q090 1-553): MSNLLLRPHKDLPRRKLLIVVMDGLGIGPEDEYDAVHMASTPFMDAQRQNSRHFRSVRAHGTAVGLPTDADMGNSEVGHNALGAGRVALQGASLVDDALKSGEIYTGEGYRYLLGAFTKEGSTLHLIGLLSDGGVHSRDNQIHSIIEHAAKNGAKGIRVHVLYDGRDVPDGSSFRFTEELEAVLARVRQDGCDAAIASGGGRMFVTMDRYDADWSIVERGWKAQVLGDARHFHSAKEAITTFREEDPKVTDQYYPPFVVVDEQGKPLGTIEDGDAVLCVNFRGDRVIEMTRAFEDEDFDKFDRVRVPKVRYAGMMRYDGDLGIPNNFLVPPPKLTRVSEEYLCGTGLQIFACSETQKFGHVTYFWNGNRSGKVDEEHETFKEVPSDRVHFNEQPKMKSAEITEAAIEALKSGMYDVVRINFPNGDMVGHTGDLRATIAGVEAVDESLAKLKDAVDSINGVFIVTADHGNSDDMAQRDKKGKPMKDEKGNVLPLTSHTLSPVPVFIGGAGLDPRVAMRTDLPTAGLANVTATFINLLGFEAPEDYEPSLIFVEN
Thyrotropin-releasing hormone receptor (Homo sapiens), sequence (P34981 whole entry, looked up): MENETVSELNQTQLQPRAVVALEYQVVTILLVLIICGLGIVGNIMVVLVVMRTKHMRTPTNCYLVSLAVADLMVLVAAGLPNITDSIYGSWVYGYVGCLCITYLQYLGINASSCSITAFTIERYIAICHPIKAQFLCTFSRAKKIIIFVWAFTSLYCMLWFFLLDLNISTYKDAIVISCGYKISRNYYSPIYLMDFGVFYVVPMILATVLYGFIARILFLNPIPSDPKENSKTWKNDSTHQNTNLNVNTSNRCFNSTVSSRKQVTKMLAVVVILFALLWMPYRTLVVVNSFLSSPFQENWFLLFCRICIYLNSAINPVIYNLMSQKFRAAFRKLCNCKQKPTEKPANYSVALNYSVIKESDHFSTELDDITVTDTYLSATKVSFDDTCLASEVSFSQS
Ubiquitin carboxyl-terminal hydrolase 1 (Homo sapiens), sequence (O94782 whole entry, looked up): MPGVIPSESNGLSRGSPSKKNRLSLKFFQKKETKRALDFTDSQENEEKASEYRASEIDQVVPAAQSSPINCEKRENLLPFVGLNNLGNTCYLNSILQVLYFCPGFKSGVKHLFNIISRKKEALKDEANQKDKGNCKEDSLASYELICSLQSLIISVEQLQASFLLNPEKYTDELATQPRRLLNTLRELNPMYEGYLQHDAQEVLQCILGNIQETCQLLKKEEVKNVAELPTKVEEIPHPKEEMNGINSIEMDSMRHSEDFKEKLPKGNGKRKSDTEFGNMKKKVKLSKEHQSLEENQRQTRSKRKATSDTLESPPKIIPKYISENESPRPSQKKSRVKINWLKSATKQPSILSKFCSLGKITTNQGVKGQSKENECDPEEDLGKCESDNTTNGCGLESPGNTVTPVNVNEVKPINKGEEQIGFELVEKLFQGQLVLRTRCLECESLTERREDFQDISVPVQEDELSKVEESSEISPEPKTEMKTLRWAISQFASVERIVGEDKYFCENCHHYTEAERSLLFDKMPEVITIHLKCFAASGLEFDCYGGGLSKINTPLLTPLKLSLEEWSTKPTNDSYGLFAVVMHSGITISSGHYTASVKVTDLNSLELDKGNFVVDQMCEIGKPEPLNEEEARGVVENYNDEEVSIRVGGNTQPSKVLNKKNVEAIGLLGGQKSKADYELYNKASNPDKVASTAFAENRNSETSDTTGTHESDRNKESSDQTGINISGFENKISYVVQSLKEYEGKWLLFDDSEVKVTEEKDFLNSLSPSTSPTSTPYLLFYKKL

As to `CC(=O)[C@]1(O)Cc2c(O)c3c(c(O)c2[C@@H](O[C@H]2C[C@H](N)[C@H](O)[C@H](C)O2)C1)C(=O)c1ccccc1C3=O`, the activation in test [1] was 17.9% (inactive). The Potency entry in test [2] was “inactive”. Besides, in test [2], the viability change is -47.3%. The call in [3], in [4], in test [5] and in test [6] was inactive. Further, the Potency in test [7] was 50.1 µM (active) and 39.8 µM (active).
`C[C@H](CS)C(=O)N1CCC[C@H]1C(=O)O`: the activation in test [1] was -0.375% (inactive). The Potency entry in test [2] and in test [10] was “inactive” each time. Also, the viability change in [2] came out at 0.828%. The result in test [3], in [8], in test [9], in test [5] and in test [6] was inactive.
As to `Brc1c(NC2=NCCN2)ccc2nccnc12`, the Potency entry in [2], in [7], in test [11] and in test [10] was “inactive” throughout. The viability change in [2] was -1.27%. The molecule was classed as inactive in [3], in [4], in test [8], in test [9], in test [5] and in test [6].
For `COCCCC/C(=N\OCCN)c1ccc(C(F)(F)F)cc1`, the Potency result in [2], in [7] and in [11] was “inactive” each time. In addition, the viability change in test [2] came to 9.56%. The molecule was classed as inactive in test [3], in test [4], in [8], in test [9], in test [5] and in test [6].
In the case of `Cc1nc2sccn2c(=O)c1CCN1CCC(=C(c2ccc(F)cc2)c2ccc(F)cc2)CC1`, in test [2], the Potency entry was “inactive”. In [2], the viability change is -8.03%. Further, the result in test [3], in test [4], in test [8], in test [9], in [5] and in test [6] was inactive.
For the molecule `C[C@]12CCC(=O)C=C1CC[C@@H]1[C@@H]2CC[C@@]2(C)[C@H]1CC[C@]2(O)C(=O)CO`, the activation in test [1] was 0.188% (inactive). Also, the outcome in test [3], in [4], in [8], in test [9], in test [5] and in [6] was inactive. The Potency result in test [11] and in test [10] was “inactive” in each case.
For the molecule `O=C1CC2(CCCC2)CC(=O)N1CCCCN1CCN(c2ncccn2)CC1`, the activation in [1] was 0.688% (inactive). Also, the call in test [3], in test [4], in test [8], in test [9], in test [5] and in test [6] was inactive. Further, in test [10], the Potency result was “inactive”.
On to `CN(C(=O)CCCOc1ccc2[nH]c(=O)ccc2c1)C1CCCCC1`, for which, in test [1], the activation is 1.44% (inactive). Moreover, the molecule was classed as inactive in test [3], in test [4], in [8], in [9], in test [5] and in test [6]. For the same molecule, the Potency entry in test [7], in test [11] and in test [10] was “inactive” in each case.
`COC(=O)[C@@H](N)Cc1ccc(O)c(O)c1`: the activation in test [1] was 1% (inactive). The Potency entry in test [2] and in test [10] was “inactive” in each case. Also, in [2], the viability change is -11.8%. Moreover, the outcome in test [3], in test [4], in test [8], in test [5] and in test [6] was inactive.
